Screening data: PubChem, National Center for Advancing Translational Sciences (NCATS)
Only some compounds are listed: those with a hit (about 7.3% of all), similar ones and a draw of the others.
Rab9 prom act = activators of Rab9 promoter | Huh7 Rab9 promoter-luciferase reporter, luminescence, 24 h | Potency, µM (series often up to 9.22 µM), inactives show top-dose activation, negative = inhibition, most hits filed as activators | actives 2.8% (n = 320,000) | AID 485297; also: % of control where 0% means no effect; nearly all actives have a fitted effect of over 60% in size
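Stable Rab9-luc Huh7, 1500 cells/well, 2 h settle; cmpd in DMSO, 24 h, 37 °C/5% CO2; luciferase reagent 10 min RT; luminescence.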
Luc counter = counter-screen: inhibitors of Kinase-Glo firefly luciferase; Q27757; Kinase-Glo luciferase, ATP luminescence, 8 min; actives 0.28% (n = 200,000); Potency, µM (titrated, usually from 38.3 µM), inactives show at the highest dose activity change, negative = inhibition, hits mostly inhibitors; also: % is scaled to controls: 0 for no effect and ±100 for the full control effect; nearly all actives have a fitted effect of over 60% in size
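Compound is pinned into ATP-containing buffer (10 uM ATP, imidazole pH 7.2, 7 mM MgCl2). Kinase-Glo luciferase reagent is then added. Light output is recorded following an 8-min room-temperature incubation.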
FLuc modulator = inhibits or activates purified firefly luciferase, miR-21 counter-screen; purified FLuc, Km substrates, luminescence inhibition; Potency, µM (top dose mostly 57.5 µM), for the others: at the highest dose activity change, negative = inhibition, hits mostly inhibitors; actives 6.9% (n = 360,000);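 also: plate controls were vehicle for no effect and reference inhibitor for full effect; nearly all actives have a fitted effect of over 55% in size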
Target sequence (P08659 whole entry, looked up): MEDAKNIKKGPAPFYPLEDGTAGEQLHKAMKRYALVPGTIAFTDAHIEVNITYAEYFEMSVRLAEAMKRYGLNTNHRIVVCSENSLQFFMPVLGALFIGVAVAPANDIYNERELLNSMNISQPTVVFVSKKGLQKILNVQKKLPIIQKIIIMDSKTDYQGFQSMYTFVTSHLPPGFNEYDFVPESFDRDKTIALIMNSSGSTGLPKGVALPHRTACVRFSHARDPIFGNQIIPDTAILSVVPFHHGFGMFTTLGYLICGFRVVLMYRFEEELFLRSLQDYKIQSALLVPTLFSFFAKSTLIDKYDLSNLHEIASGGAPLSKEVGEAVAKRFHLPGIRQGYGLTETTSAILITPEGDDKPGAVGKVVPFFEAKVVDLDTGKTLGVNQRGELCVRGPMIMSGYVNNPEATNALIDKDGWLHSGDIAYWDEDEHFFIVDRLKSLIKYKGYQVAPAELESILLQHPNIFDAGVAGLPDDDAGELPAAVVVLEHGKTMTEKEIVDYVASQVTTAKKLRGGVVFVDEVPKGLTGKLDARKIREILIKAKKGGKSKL
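Purified P. pyralis luciferase, 10 nM final, with Km-level 10 uM D-luciferin and 10 uM ATP in 50 mM Tris acetate pH 7.5, 10 mM Mg acetate, 0.01% Tween-20, 0.05% BSA; 6-point qHTS titration about 60 µM downward; luminescence read.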
SMN2 splice up = enhancers of SMN2 splice variant expression. HEK293 SMN2-luciferase splicing reporter, luminescence, 30-36 h. Potency, µM (top dose mostly 46.1 µM), for inactives: top-dose activity change, positive = activation, hits mostly activators. actives 2.8% (n = 210,000). AID 1458; also: % of control where 0% means no effect; nearly all actives have a fitted effect of over 55% in size
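HEK293 cells carry an SMN2 […]–luciferase reporter in which exon 7 inclusion puts luciferase in frame. Cells were plated 10-12 h before compound addition, then incubated 30-36 h at 37C. ONE-Glo luminescence was read; sodium butyrate at 4.5 mM final served as control.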
NPC1 promoter act = activates the NPC1 promoter. Huh7 NPC1 promoter luciferase reporter, 24 h. Potency, µM (top dose mostly 9.22 µM), for inactives: top-dose activation, most hits filed as activators. actives 2.4% (n = 320,000). AID 485313; also: % of control where 0% means no effect; nearly all actives have a fitted effect of over 60% in size
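In 1536-well qHTS, Huh7 cells harboring an NPC1 promoter–luciferase construct received compound for 24 h; activation was quantified by luminescence following luciferase reagent addition.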
ELG1 genotox = genotoxicity induction in ELG1-luciferase HEK293T cells | Potency, µM (top dose mostly 46 µM), for inactives: at the highest dose activity change, positive = activation, usual class: activators | actives 1.3% (n = 330,000) | HEK293T ELG1-luciferase reporter, luminescence, 16 h; also: % of control where 0% means no effect; nearly all actives have a fitted effect of over 60% in size
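DMSO vehicle served as control against compound-treated ELG1-luciferase HEK293T cells; exposure lasted 16 hr at 37 °C and 5% CO2, followed by ONE-Glo luminescence detection after 30 min.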
Starred values were filed as active, the others as inactive; [ ] = another dose, or the depositor's remark. Calls follow the shape of the dose curve; as a rule, active = well fitted curve in the direction sought with a large enough effect; inconclusive = small, poorly fitted or top-dose-only effect, or another doubt; inactive = no such curve, though single readings can be large; an effect the other way counts as inactive or inconclusive. Potency is read from the fitted curve at half-maximal effect.

Results for COC(=O)C1CCN(C(=O)c2oc3c(Cl)cc(C)cc3c2C)CC1 ?
Rab9 prom act: 0.63µM*; FLuc modulator: 11µM*; NPC1 promoter act: 0.79µM*; ELG1 genotox: inconclusive

Results for O=C(O)/C=C/C(=O)c1ccc2c(c1)CCc1ccccc1-2 ?
Rab9 prom act: inconclusive; FLuc modulator: 24µM*; NPC1 promoter act: 26%; ELG1 genotox: -11%

How did O=C(Nc1ccccc1)Nc1cccc(-c2cn3cccnc3n2)c1 do in these assays?
Rab9 prom act: inconclusive; Luc counter: -3%; FLuc modulator: 9.5µM*; SMN2 splice up: -1%; NPC1 promoter act: 10%; ELG1 genotox: -8%

How did CCS(=O)(=O)N1CC(=O)N(c2cccc(Cl)c2)C(C)(C(=O)NC2CCCCCC2)C1 (stereo not given) do in these assays?
FLuc modulator: -1%

What do the screens show for `Cc1cc(C)cc(-n2c(C)cc(/C=N/NC(=O)CN(c3c(C)cccc3C)S(C)(=O)=O)c2C)c1`?
Rab9 prom act: -35%; Luc counter: 19%; FLuc modulator: 0%; SMN2 splice up: 17%; NPC1 promoter act: -1%; ELG1 genotox: -2%

How did CC(=O)N1CCC2(CC1)CN(Cc1ccc(C#N)cc1)C2 do in these assays?
Luc counter: -1%; SMN2 splice up: 5%

Results for COc1ccccc1CNC(=O)c1cccc(-c2ccccc2OC)n1 ?
Luc counter: 1%[39.9 µM]

Results for Cc1cccc(/C(N)=N/OC(=O)c2ccc(F)cc2)c1 ?
Rab9 prom act: 1.6µM*; Luc counter: 11µM*; FLuc modulator: 0.27µM*; SMN2 splice up: inconclusive; NPC1 promoter act: 1µM*; ELG1 genotox: inconclusive

Results for CCCOc1ncnc2c1sc1nc3c(cc12)COC(C)(C)C3 ?
Rab9 prom act: inconclusive; Luc counter: 1%; FLuc modulator: inconclusive; NPC1 promoter act: 30%; ELG1 genotox: inconclusive

How did CSC1=NSC2=NC(=O)/C(=C\c3ccc(OC(=O)c4ccco4)cc3)C(=N)N12 do in these assays?
Rab9 prom act: 1.6µM*; FLuc modulator: 19µM*; NPC1 promoter act: 3.5µM*; ELG1 genotox: inconclusive

Results for COc1ccc(-c2cc(C(=O)NC3CC3)c3ccccc3n2)cc1 ?
Rab9 prom act: -1%; FLuc modulator: 21µM*; NPC1 promoter act: -4%; ELG1 genotox: -1%

Results for O=C(O)CN1C(=O)/C(=C\c2ccc(OC(=O)c3ccco3)cc2)SC1=S ?
Rab9 prom act: -6%; FLuc modulator: 7.6µM*; NPC1 promoter act: 3%; ELG1 genotox: -2%

What do the screens show for `N#CCCN1CCN(C(=S)c2ccc(-c3cc(Cl)ccc3Cl)o2)CC1`?
Rab9 prom act: 1%; Luc counter: 1%; FLuc modulator: -16%; SMN2 splice up: -17%; NPC1 promoter act: -2%; ELG1 genotox: -3%

What do the screens show for `COc1cccc2cc(C(=O)Nc3ccc(CC(=O)O)cc3)c(=O)oc12`?
FLuc modulator: 1.5µM*; SMN2 splice up: -17%

What do the screens show for `COC(=O)c1sc(NC(=O)CSc2nnnn2C)nc1C`?
Rab9 prom act: 2µM*; FLuc modulator: 17µM*; NPC1 promoter act: 2.2µM*; ELG1 genotox: 15µM*

What do the screens show for `O=c1/c(=C/c2ccc(O)cc2)sc2n1CCCN=2`?
Rab9 prom act: 2.8µM*; FLuc modulator: 9.5µM*; NPC1 promoter act: 1%; ELG1 genotox: inconclusive

What do the screens show for `COC(=O)Cc1c(C)nc2nc(-c3ccc(C)cc3)[nH]n2c1=O`?
Rab9 prom act: 21%; Luc counter: -2%; FLuc modulator: 8.5µM*; SMN2 splice up: 8%; NPC1 promoter act: 15%; ELG1 genotox: inconclusive

How did O=C(Cc1ccc(F)cc1)N/N=C/c1ccc(-c2ccc(Cl)c(C(=O)O)c2)o1 do in these assays?
Rab9 prom act: -2%; Luc counter: 5%; FLuc modulator: inconclusive; SMN2 splice up: 11%; NPC1 promoter act: -1%; ELG1 genotox: -1%

How did COc1ccc2oc(C(=O)c3ccccc3)c(N)c2c1 do in these assays?
Rab9 prom act: 2µM*; Luc counter: -2%; FLuc modulator: 3µM*; SMN2 splice up: 11µM*; NPC1 promoter act: 2µM*; ELG1 genotox: inconclusive

How did CC(C)NC(=O)N1CC2(CCN(C(=O)c3cc(C(F)(F)F)cc(C(F)(F)F)c3)CC2)C1 do in these assays?
Luc counter: 1%; SMN2 splice up: 6%

What do the screens show for `CCCn1c(-c2ccc(F)cc2)nc2c(N3CCC(N(C)C)C3)nc(C)nc21` (stereo not given)?
Luc counter: -2%; SMN2 splice up: -10%

How did COc1ccc(/C=N/Nc2nc(Nc3ccccc3)nc(N3CCCC3)n2)cc1 do in these assays?
Rab9 prom act: 4%; Luc counter: 0%; FLuc modulator: -10%; SMN2 splice up: -20%; NPC1 promoter act: 5%; ELG1 genotox: -14%

How did Cc1ccc(CNC(=O)c2cccn2-c2nnc(N3CCCCC3)s2)cc1 do in these assays?
FLuc modulator: -2%

How did CCCCC/C=C\C/C=C\C/C=C\C/C=C\CCCCCC(=O)NCCCC(=O)O do in these assays?
Luc counter: 0%; SMN2 splice up: 19%

Results for CCOc1ccc(-n2c(=O)c3c4c(sc3n(CC(=O)NC(C)CC)c2=O)CCCC4)cc1 (stereo not given) ?
FLuc modulator: -3%; SMN2 splice up: 1%

How did COc1cccc(C(=O)Nc2ccc(NC(C)=O)cn2)c1 do in these assays?
Rab9 prom act: inconclusive; Luc counter: -5%; FLuc modulator: 21µM*; SMN2 splice up: inconclusive; NPC1 promoter act: inconclusive; ELG1 genotox: inconclusive

Results for CCCCCCCCNc1ncnc2ccccc12 ?
Rab9 prom act: -28%; Luc counter: -2%; FLuc modulator: -15%; SMN2 splice up: -100%; NPC1 promoter act: -25%; ELG1 genotox: 0%

What do the screens show for `O=C(c1cc2nc(-c3ccco3)cc(C(F)(F)F)n2n1)N1CCCCCC1`?
Rab9 prom act: 7%; Luc counter: 2%; FLuc modulator: 21µM*; SMN2 splice up: -11%; NPC1 promoter act: -2%; ELG1 genotox: -16%
